An excerpt weighted towards active compounds, which were near 19% of everything screened.
HT1080-NT tox: kills 2HG-producing HT-1080-NT fibrosarcoma cells; HT-1080-NT fibrosarcoma viability, CellTiter-Glo ATP luminescence, 48 h; Potency, µM (doses to about 46.1 µM), most hits filed as cytotoxic; actives 1.6% (n = 360,000);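 further: NT is the 2HG producing partner of a matched IDH1 knockdown line; nearly all actives have a fitted effect of over 55% in size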
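Luminescent CellTiter-Glo readout after 48 hours of compound exposure at 37 degrees C defined viability of HT-1080-NT cells. Activity was normalized to DMSO wells and cell-free media wells; concentration-response curves were fitted and assigned curve classes.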
KB-V1 MDR tox: KB-V1 MDR subline cytotoxicity; KB-V1 MDR cells viability, CellTiter-Glo, 72 h; Potency, µM (highest dose often 46.1 µM), usual class: cytotoxic; actives 3.4% (n = 400,000); further: nearly all actives have a fitted effect of over 60% in size
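Readout: CellTiter-Glo luminescence, 10 min after addition. Cells: KB-V1 MDR subline, 72 h at 37 degrees C with compound. Analysis: corrected, normalized data fitted to concentration-effect curves.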
KB-3-1 tox: kills parental KB-3-1 adenocarcinoma cells; KB-3-1 viability, CellTiter-Glo ATP luminescence, 72 h; Potency, µM (titrated, usually from 46.1 µM), hits mostly cytotoxic; actives 1.4% (n = 400,000); AID 1347075; further: nearly all actives have a fitted effect of over 60% in size
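Cytotoxicity measured as CellTiter-Glo luminescence after 72 h at 37 C. Compound titrations were pinned onto drug-naive KB-3-1 parental adenocarcinoma cells grown in DMEM with 10% FBS, and normalized data fitted to concentration-response curves.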
HT1080 IDH1KD tx: kills HT-1080 cells with IDH1 knockdown; HT-1080 IDH1 knockdown viability, ATP luminescence, 48 h; Potency, µM (titrated, usually from 46.1 µM), usual class: cytotoxic; actives 2% (n = 360,000); AID 686971
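IDH1KD HT-1080 cells, 750/well, RPMI + 5% FBS; compound pinned after 2 h settling; 48 h, 37 °C; CellTiter-Glo luminescence; % activity normalised to DMSO and no-cell wells; curves fitted, classed by r2 and efficacy.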
DT40 TDP1 CPT: growth inhibition of DT40 Tdp1-/-;hTDP1 cells with camptothecin (screen for TDP1 inhibitors); actives 12% (n = 420,000); AID 686979; Potency, µM (top dose mostly 46.2 µM), hits mostly inhibitors; chicken DT40 Tdp1-/-;hTDP1 cells + 20 nM CPT, ATP luminescence, 48 h; further: nearly all actives have a fitted effect of over 55% in size
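Chicken DT40 Tdp1-/- cells complemented with human TDP1, 400 cells/well, exposed to compounds plus 20 nM camptothecin for at least 48 h at 37 C; viability read as ATP content by CellTiter-Glo luminescence.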
TDP1 cell noCPT: qHTS for Inhibitors of human tyrosyl-DNA phosphodiesterase 1 (TDP1): qHTS in cells in absence of CPT | DT40 Tdp1-/- hTDP1 cells, no CPT, ATP luminescence, 48 h | Potency, µM (top dose mostly 46.2 µM), usual class: inhibitors | actives 15% (n = 420,000) | AID 686978, 2013; further: nearly all actives have a fitted effect of over 55% in size
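Growth kinetics read by CellTiter-Glo luminescence after ≥48 hr at 37 °C. Cells: DT40 Tdp1-/- stably carrying human TDP1, 400 per well, compound exposure in the absence of CPT (DMSO vehicle).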
A number is an active result; – = inactive; ? = inconclusive; · = not tested or not shown; ! = not confirmed by another sample; [ ] = dose if it differs, or a comment. The call rests on the fitted dose curve; in most records, active means well fitted curve in the direction sought with a large enough effect; inconclusive means small, poorly fitted or top-dose-only effect, or another doubt; inactive means no such curve, though single readings can be large; an effect the other way counts as inactive or inconclusive.

SMILES | HT1080-NT tox | KB-V1 MDR tox | KB-3-1 tox | HT1080 IDH1KD tx | DT40 TDP1 CPT | TDP1 cell noCPT
C[C@H](CO)NC(=O)c1[nH]cnc1C(=O)Nc1ccc(CNC(=O)OC(C)(C)C)cc1 | – | – | – | – | – | ?
FC(F)(F)c1cccc(N2CCN(C(=S)NC3CCCCC3)CC2)c1 | – | 20.6µM | ? | ? | ? | 23.1µM
O=C(CN(Cc1ccccc1)S(=O)(=O)c1ccccc1)N/N=C/c1ccc([N+](=O)[O-])cc1 | – | 2.06µM | – | – | – | –
COC(=O)NC(=S)Nc1ccc(Oc2ccc(Cl)cc2Cl)c(Cl)c1 | 16µM | ? | 15µM | 21µM | 9.2µM | 4.6µM
OC[C@H]1O[C@@H](c2nc(-c3ccc4[nH]ccc4c3)no2)[C@H](O)[C@@H](O)[C@H]1O | – | – | – | – | – | –
CC(C)NC(=O)CSc1nc2ccccc2n1CC(=O)N1CCc2ccccc21 | – | – | – | – | – | –
Cc1c(Cl)cccc1N1C(N)=C(C#N)C(c2cc(CN3CCOCC3)cs2)C2=C1CCCC2=O (stereo not drawn) | · | – | – | · | ? | ?
O=C(NCCc1ccc(Cl)cc1)c1cnc2sc(N3CCCCC3)nn2c1=O | · | – | – | · | – | –
CCOC(=O)CC1(NC(=O)c2cc(COc3ccc(F)c(F)c3)on2)CCCCC1 | – | – | – | – | 23µM | 18µM
CCc1nn2c(=O)cc(COc3cccc(NC(=O)c4ccco4)c3)nc2s1 | – | ? | – | – | 20.6µM | ?
COc1cccc(C(=O)N2CCN(CCc3ccncc3)CC2)c1 | · | · | · | · | – | –
O=C(NCCN1CCN(C(=O)c2ccc(F)cc2)CC1)c1ccc(F)cc1 | – | – | – | – | – | –
CCn1cc(S(=O)(=O)c2ccc(C)cc2C)c(=O)c2cc(F)c(N3CCCC3)cc21 | · | – | – | · | ? | ?
Cc1ccc(S(=O)(=O)N2CCC(=O)N(C(COCc3ccc(Cl)c(Cl)c3)Cc3ccccc3)CC2)cc1 (stereo not drawn) | – | – | – | – | ? | 23µM
CN(CC(=O)Nc1c(Cl)cccc1Cl)C(=O)c1cccc(-n2cccc2)c1 | – | – | – | – | 16µM | –
CCOC(=O)c1c(C)[nH]c(C(=O)N/N=C/c2ccc(Br)cc2)c1C | 0.146µM | – | ? | 0.092µM | 1.16µM | 0.0231µM
CCc1nc(C)c(C(=O)N2CCCC(C(=O)Nc3cccc(-c4cccc(C)c4)c3)C2)o1 (stereo not drawn) | – | ? | – | – | 13µM | 10.3µM
C/C(CC(=O)Nc1ccccn1)=N\NC(=O)c1cnccn1 | – | ? | – | – | – | –
CC(=O)Nc1cccc(-c2ccnc3c2CC(C)(C(=O)Nc2cccc(C(C)=O)c2)O3)c1 (stereo not drawn) | – | – | ? | 14.6µM | 5.8µM | 6.51µM
O=C(CSc1nc(-c2ccccc2)c(-c2ccccc2)[nH]1)NCc1ccco1 | ? | 10µM | ? | ? | ? | ?
Cc1cccc(CNC(=O)CN2C(=O)CCn3nc(-c4cn(C)c5ccccc45)cc32)c1 | · | – | – | · | ? | ?
CSc1nnc(C(C)c2ncc(C(F)(F)F)cc2Cl)n1C (stereo not drawn) | – | – | – | – | – | ?
O=C1Nc2ccc3sc4ccccc4c3c2C1=O | – | – | – | – | ? | ?
COC(=O)Cn1ccc2cc(S(=O)(=O)N3CCCCC3)ccc21 | – | – | – | – | 21µM! | ?
O=C(c1cccs1)N1CCCc2cc(NS(=O)(=O)c3ccc(Cl)cc3)ccc21 | · | – | – | · | ? | ?
SMILES | HT1080-NT tox | KB-V1 MDR tox | KB-3-1 tox | HT1080 IDH1KD tx | DT40 TDP1 CPT | TDP1 cell noCPT
CC1CN(S(=O)(=O)c2ccc(C(=O)NCCCn3ccnc3)cc2)CC(C)O1 (stereo not drawn) | 2.1µM | – | – | 1.8µM | – | ?
COc1cc(C(CC(=O)Nc2cc(C)ccc2C)N2Cc3ccccc3C2=O)cc(OC)c1OC (stereo not drawn) | · | – | – | · | – | ?
O=C1C=C(O)CC2(CCCCC2)C1 | ? | – | – | – | – | –
Cc1ccc(C)c2[nH]c(=O)c(CN(Cc3nnnn3C3CCCCC3)CC3CCCO3)cc12 (stereo not drawn) | – | – | – | ? | 14.6µM | 23.1µM
Cc1nc(NCC(=O)c2c[nH]c3ccccc23)sc1C | · | – | ? | · | 6.3µM | ?
NNC(=O)CCn1c2ccccc2c2ccccc21 | – | – | – | – | – | ?
CC1CN(CC(=O)NCCC2COc3ccccc3O2)Cc2cc(Cl)ccc2O1 (stereo not drawn) | · | · | · | · | –[9.04 µM] | –
CC(=O)c1cccc(NC(=O)c2ccc3c(c2)CCN3S(=O)(=O)c2ccccc2)c1 | – | – | – | – | 15µM | 21µM
CCC(CC)C(=O)Nc1cccc(C(=O)Nc2ccc(OC)cc2[N+](=O)[O-])c1 | ? | ? | – | ? | – | –
CCN(C(=O)c1ccc(NC(=O)C2CCCCC2C(=O)O)cc1)c1ccccc1 (stereo not drawn) | – | – | – | – | – | –
COc1ccc(OCCOC(=O)CNC(=O)c2ccc(F)cc2)cc1 | – | – | – | – | – | –
NC(=O)c1cccc(Nc2nc(C(N)Cc3ccc(C(F)(F)F)cc3)cs2)n1 (stereo not drawn) | 7.31µM | – | ? | ? | 6.51µM | 10.3µM
Cc1cc(NC(=O)c2ccc3nccnc3c2)ccc1Br | – | · | · | – | ? | ?
CCCSc1ncc(Cl)c(C(=O)Nc2ccc(S(=O)(=O)N3CC(C)OC(C)C3)cc2)n1 (stereo not drawn) | – | ? | ? | – | ? | 16.4µM
COc1cc(OC)cc(C(=O)NNC(=O)c2nn(C)c(=O)c3ccccc23)c1 | – | 13µM | ? | – | ? | ?
CCN(CC(=O)NC(C)C)Cc1nc2c(Br)cc(Br)cc2c(=O)[nH]1 | – | 9.2µM | – | – | – | ?
CCOc1ccc(CCNC(=O)c2ccc(Nc3nc4ccccc4n4nnnc34)cc2)cc1OCC | · | – | – | · | – | ?
Oc1ccccc1-c1nc(NCc2ccco2)c2ccccc2n1 | – | – | – | – | – | ?
N#Cc1ccccc1NC(=O)Cn1cnc2onc(-c3cccc(F)c3)c2c1=O | · | – | – | · | – | –
Cc1ccccc1N(CC(=O)NC1CCCCC1)C(=O)c1csnn1 | – | ? | – | – | – | –
COc1ccc(OC)c(NC(=O)c2cc3c(=O)n4ccccc4nc3n2C)c1 | – | – | – | – | – | –
C[C@@H]1CN([C@@H](C)CO)C(=O)CCCn2nncc2CO[C@H]1CN(C)C(=O)Nc1ccc(F)cc1 | – | – | – | – | – | –
CCS(=O)(=O)N1CCCc2cc(C(=O)Nc3cccc(C(C)=O)c3)ccc21 | · | ? | – | · | ? | 26µM
O=C(NC(=S)Nc1ccc(CN2CCOCC2)cc1)c1ccc([N+](=O)[O-])cc1Cl | – | – | – | – | – | 25.9µM
O=C(CSc1ncccn1)N(Cc1cccnc1)C(CCc1ccccc1)c1nc2ccccc2[nH]1 (stereo not drawn) | – | – | – | – | – | ?
